# Source: PubChem (several laboratories)
# Most compounds without a hit are left out; they make up all but 4.2% or so of the library.
# GAA850 FXN act: increases GAA850 frataxin promoter reporter activity. HEK293 lucGAA850 FXN promoter luciferase reporter, 24 h; percent of 10 µM SAHA response. activation, % at 6 µM. actives 0.56% (n = 360,000);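 active = activation above the average of all compounds screened plus 3 SD, cutoff fixed separately per campaign, cut at about 7.5% in these data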;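 note: 0% = DMSO wells and 100% = 10 µM SAHA wells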
# esBAF inh: blocks esBAF chromatin remodeling in mouse ES cells | Bmi1-luciferase knock-in reporter, 24 h; 100% = twice the neutral-well signal | actives 2% (n = 350,000) | AID 602393 | reporter increase, % at 12.5 µM; in the data active = activation above about 40%; inconclusive = no clear call, values can overlap the other calls;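 note: 0% = median of the plate's neutral control wells and 100% = double that signal; a rise in the Bmi1 reporter signal indicates esBAF inhibition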
# MITF TRPM1 HTS: activators of MITF-driven TRPM1 promoter activity in SK-MEL-5 cells; SK-MEL-5 TRPM1-promoter luciferase, 24 h; % of positive control, neutral wells = 0; activation, % at 12.5 µM; actives 0.75% (n = 300,000); AID 588334;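 active = mean activation of at least 80% with every replicate also reaching 80%; inconclusive = mean reaches 80% but some replicate falls short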;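 note: 0% = neutral control wells and 100% = parthenolide positive control wells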
# Wnt act: Wnt/beta-catenin pathway activation; actives 1.2% (n = 300,000); AID 743398; activation, % at 9.35 µM; Wnt/beta-catenin reporter cell assay, activator, plate reader; in the data active = activation above about 30%, passing the limit was not always enough; inconclusive = no clear call, values can overlap the other calls;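 note: 0% = neutral control wells and 100% = positive control wells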
# AHR activator: human AHR activation; P35869; AHR-responsive luciferase reporter cells, luminescence; activation, % at 5 µM; actives 2.5% (n = 320,000); in the data active = activation above about 47%;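 note: 0% = vehicle wells and 100% = reference agonist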
# Target sequence (P35869 whole entry, looked up): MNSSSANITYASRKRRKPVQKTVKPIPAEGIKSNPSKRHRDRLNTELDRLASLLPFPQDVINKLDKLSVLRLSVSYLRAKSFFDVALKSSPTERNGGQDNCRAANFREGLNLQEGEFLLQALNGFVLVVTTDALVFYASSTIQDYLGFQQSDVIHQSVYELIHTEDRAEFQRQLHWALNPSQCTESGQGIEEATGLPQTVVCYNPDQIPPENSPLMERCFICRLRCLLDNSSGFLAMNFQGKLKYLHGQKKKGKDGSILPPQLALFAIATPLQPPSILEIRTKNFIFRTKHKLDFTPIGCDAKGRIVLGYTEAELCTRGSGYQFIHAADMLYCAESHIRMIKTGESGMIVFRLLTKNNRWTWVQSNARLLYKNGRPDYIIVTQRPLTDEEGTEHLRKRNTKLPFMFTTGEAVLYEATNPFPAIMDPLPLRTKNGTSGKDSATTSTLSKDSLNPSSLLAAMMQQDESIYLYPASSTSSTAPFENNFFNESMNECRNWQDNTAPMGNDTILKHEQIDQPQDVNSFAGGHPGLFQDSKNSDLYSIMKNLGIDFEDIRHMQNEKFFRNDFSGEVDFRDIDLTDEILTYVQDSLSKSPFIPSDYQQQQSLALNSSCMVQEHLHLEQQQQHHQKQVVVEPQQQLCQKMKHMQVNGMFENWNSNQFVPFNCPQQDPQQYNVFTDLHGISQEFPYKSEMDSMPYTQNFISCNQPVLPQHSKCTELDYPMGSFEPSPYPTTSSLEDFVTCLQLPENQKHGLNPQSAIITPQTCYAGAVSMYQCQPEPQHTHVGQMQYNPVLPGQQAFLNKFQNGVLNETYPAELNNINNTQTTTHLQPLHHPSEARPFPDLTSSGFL
# An asterisk follows results filed as active; ? = inconclusive; . = not tested or not shown.
SMILES,GAA850 FXN act,esBAF inh,MITF TRPM1 HTS,Wnt act,AHR activator
CN(CCC#N)C(=O)c1cc2c(s1)-c1ccccc1SC2,2.9,53.3*,86.3*,26.4,11.8
O=c1oc2ccccc2cc1-c1nc2c(s1)CCc1ccccc1-2,2.2,.,-4.8,.,71.2*
N#CCCn1c2ccccc2c2nc3ccccc3nc21,6.1,-2.3,19.4,.,70.5*
O=C(NC1CCCC1)N[C@H]1CC[C@@H](CC(=O)N2CCOCC2)O[C@H]1CO,.,3.6,.,.,.
O=c1c2ccccc2nc(-c2ccco2)n1/N=C/c1ccco1,0.6,4.0,.,0.9,61.8*
COc1ccc(NC(=O)c2cccs2)cc1OC,3.3,29.5,25.9,.,1.9
NS(=O)(=O)c1cc(C(=O)Nc2ccc3c(c2)CCC3)ccc1Cl,5.7,77.0*,113.4*,-2.6,16.6
CCOc1ccc(C=NNc2ccc(S(=O)(=O)Nc3ccccc3C(=O)O)cc2[N+](=O)[O-])cc1,1.3,-6.1,-8.0,37.2*,-0.9
Fc1ccc2cnc(-c3ccsc3)cc2c1,.,.,.,1.5,.
Cc1ccc(NC(=O)N2CCCc3ccccc32)cc1,2.5,.,22.1,7.0,4.6
O=S(=O)(/N=C(/Nc1nc2ccccc2s1)c1ccccc1)c1ccc(F)cc1,1.1,50.2*,47.8,24.8,.
c1ccc(-c2noc(C34CC5CC(CC(C5)C3)C4)n2)nc1,5.3,53.4*,44.4,.,7.5
O=C(NCC[C@@H]1CC[C@@H](NS(=O)(=O)c2ccc(Oc3ccccc3)cc2)[C@H](CO)O1)C1CC1,.,8.9,.,.,.
CC(=O)c1cccc(NC(=O)COC(=O)c2ccccc2C)c1,3.8,44.3*,96.9*,17.1,-1.2
Cc1csc2nc(CSc3ccc(Cl)cc3)cn12,4.0,.,91.8*,.,-1.6
O=C(O)c1ccc(/C=C2\CCCc3c2nc2ccccc2c3C(=O)O)cc1,-0.7,-1.6,-7.5,-0.4,3.6
CN(C)C(=O)C[C@H]1CC[C@@H]2[C@H](COC[C@H](O)CN2Cc2ccc(C(F)(F)F)cc2)O1,.,-4.6,.,.,.
COc1ccc(C2CC(c3ccc(Cl)cc3)=NN2C(C)=O)cc1 (stereo not drawn),4.5,51.6*,40.8,13.2,38.5
O=C(Cc1nnc(NC(=O)c2ccccc2)s1)N/N=C/c1ccco1,0.2,1.2,-14.4,-0.6,114.6*
Cc1cc(C)cc(NC(=O)c2sc3nc4n(c(=O)c3c2C)CCC4)c1,2.9,21.3,38.3,3.1,0.7
Cc1[nH]c2ccccc2c1C(=O)CSc1cccc[n+]1[O-],3.3,-2.4,0.9,-0.3,18.8
C/C(=N\NC(=O)C1CC1c1ccccc1)c1ccc(C)s1 (stereo not drawn),1.1,-1.4,-3.4,.,75.2*
O=c1[nH]c2c(=O)[nH]cnc2nc1-c1ccccc1,0.4,.,.,-3.3,-3.3
COc1ccc(NC(=O)N[C@@H]2CC[C@H](CCNC(=O)CCN3CCCCC3)O[C@H]2CO)cc1,.,-1.7,.,.,.
CO[C@H]1CN(C)C(=O)c2cc(NC(C)=O)ccc2OC[C@@H](C)NC[C@H]1C,.,-2.1,.,.,.
SMILES,GAA850 FXN act,esBAF inh,MITF TRPM1 HTS,Wnt act,AHR activator
C[C@H]1CN([C@@H](C)CO)C(=O)c2cccc(NC(=O)Nc3ccc(F)cc3)c2O[C@@H]1CN(C)CC1CC1,.,2.6,.,.,.
CCC(=O)Nc1ccc(C(=O)Nc2cccnc2)cc1,0.9,17.3,20.4,5.1,17.2
C[C@@H]1CCCCO[C@H](CN(C)S(=O)(=O)c2cn(C)cn2)[C@@H](C)CN([C@H](C)CO)C(=O)c2cc(NC(=O)Nc3ccc(C(F)(F)F)cc3)ccc2O1,.,2.7,.,.,.
Cc1ccc(Cl)cc1-c1cc(C(=O)NCc2ccc(C(F)(F)F)cc2)[nH]n1,-2.5,7.8,.,-0.2,.
FC(F)(F)c1nnc(-c2ccccc2)nc1Sc1ccccc1,-1.3,-13.9,-22.1,-1.7,6.5
Cc1ccccc1-n1c(SCC(=O)N2CCCC2)nnc1-c1ccccn1,-0.9,-1.0,-13.4,.,-0.1
Cc1[nH]c2ccccc2c1/C=N/NC(=O)c1cccc([N+](=O)[O-])c1,0.3,.,-16.2,-1.7,48.1*
COc1ccc(-c2nc(-c3cccc(C)c3)[nH]c(=O)c2C#N)cc1,1.2,-1.6,5.7,-0.8,0.2
Cc1nc(Nc2ccccc2F)c2oc3ccccc3c2n1,2.2,28.1,14.4,4.8,55.9*
C[C@@H]1CN([C@@H](C)CO)C(=O)Cc2cc(NC(=O)NC3CCCCC3)ccc2O[C@H]1CN(C)CC1CCCCC1,.,6.0,.,.,.
Cc1ccc(S(=O)(=O)N(C)C[C@@H]2OCCCC[C@@H](C)Oc3ccc(NC(=O)Nc4c(C)noc4C)cc3C(=O)N([C@@H](C)CO)C[C@H]2C)cc1,.,-4.0,.,.,.
Cc1nc2ccc(-c3nc4cc(N)ccc4o3)cc2[nH]1,-4.5,-45.8,-5.4,33.3*,-3.9
COc1ccc(C(=O)O/N=C(\N)c2ccc(Cl)cc2)cc1,4.4,?,89.4*,37.1*,-2.7
Cn1c(SCC(=O)c2ccccc2)nnc1-c1ccco1,6.1,34.4,30.0,39.9*,0.6
Cc1cc(NC(=O)c2ccccc2F)ncc1NC(=O)c1cccs1,4.1,49.6*,58.0,11.6,2.0
CC1CCCC/C1=N\NC(=S)Nc1ccccc1 (stereo not drawn),4.1,-2.2,-14.8,-1.7,59.9*
COc1ccccc1N/C=C/c1onc(C)c1[N+](=O)[O-],-6.7,.,-4.2,-2.4,53.8*
C[C@H]1CN([C@@H](C)CO)C(=O)Cc2cc(NS(=O)(=O)c3ccc(F)cc3)ccc2O[C@@H]1CN(C)S(C)(=O)=O,.,2.1,.,.,.
Cc1noc(C)c1NC(=O)N[C@H]1CC[C@@H](CC(=O)N2CCCCC2)O[C@H]1CO,.,2.8,.,.,.
CC1CCN(c2ccccc2NC(=O)c2cc([N+](=O)[O-])ccc2N2CCOCC2)CC1,12.3*,.,-23.3,-7.6,37.2
Oc1ccc(/C=N/N=C/c2ccc(O)cc2)cc1,3.0,26.8,26.5,-2.4,4.2
C[C@H]1CN([C@@H](C)CO)C(=O)c2c(c3ccccc3n2C)-c2ccccc2CO[C@H]1CN(C)C(=O)[C@H]1CCCN1C,.,6.9,.,.,.
O=C(Nc1nnc(Cc2ccccc2)s1)c1ccco1,5.2,46.2*,48.5,25.0,5.4
CCCOC(=O)c1ccc(NC(=O)C2CCCO2)cc1 (stereo not drawn),3.0,50.2*,.,.,1.6
CCCC(=O)Nc1ccc2c(c1)OC[C@H](C)N(Cc1nccs1)C[C@H](C)[C@H](OC)CN(C)C2=O,.,4.9,.,.,.
Cc1cc(NCc2ccccn2)n2ncc(-c3ccc(Cl)cc3)c2n1,1.8,.,.,?,76.4*
CCOc1ccc(NC(=O)Nc2cccnc2)cc1,3.6,.,30.4,-9.6,61.4*
Cc1ccc(NC(=O)c2ccccn2)c(Br)c1,2.1,.,33.2,36.7*,-3.7
